pAkt inh: Akt phosphorylation inhibition; 360,000 compounds, 0.32% hits; activity change, % for hits at 50 µM; Neuro2A IGF-stimulated pAkt S473 HTRF, 20 min; hits give low values; in the data active means activity change below about -80%; inconclusive means mostly about -51% to -80%
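Neuro2A cells in DMEM with 0.5% FBS, overnight at 37 deg C, given compound at single 50 µM final, then IGF (6 nM final) for 20 min at 37 deg C. Lysed; phospho-Akt Ser473 by HTRF after 24 h, 665/615 ratio.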
Mito fusion yeast: blocks mitochondrial division or promotes mitochondrial fusion; S. cerevisiae fusion-defective mutant growth rescue, CellTiterGlo 48 h; 320,000 compounds, 0.23% hits; AID 485298; Potency, µM (doses to about 46.1 µM), usual class: activators; further: nearly all actives have a fitted effect of over 45% in size
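Temperature-sensitive fusion-defective S. cerevisiae (e.g. fzo1-1, mgm1-5) were grown with compound in YPEG medium (3% ethanol, 3% glycerol) for 48 hours at 37C. Growth rescue was measured as viability by CellTiterGlo luminescence after 10 minutes at ambient.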
Anesthetic bind: binds horse apoferritin like a general anesthetic; 350,000 compounds, 0.074% hits; apoferritin/1-aminoanthracene competitive binding, fluorescence; Potency, µM (top dose mostly 77.5 µM), actives largely listed as inhibitors; P02791; further: nearly all actives have a fitted effect of over 20% in size
Target sequence (P02791 2-175 limits assumed): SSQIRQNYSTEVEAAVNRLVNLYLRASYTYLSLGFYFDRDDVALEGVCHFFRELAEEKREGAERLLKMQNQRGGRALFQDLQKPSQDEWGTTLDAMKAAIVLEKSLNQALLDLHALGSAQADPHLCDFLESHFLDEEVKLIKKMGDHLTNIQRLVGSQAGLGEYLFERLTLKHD
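Horse-spleen apoferritin (10 uM) in 50% saturated 1-aminoanthracene in PBS was incubated 10 min at room temperature with compound. Fluorescence (ex 380, em 535 nm) was normalized to free and bound 1-AMA, with concentration-response fitted by a four-parameter Hill equation.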
TDP-43 yeast inh: inhibitors of TDP-43 toxicity in yeast; AID 652104; Potency, µM (top dose mostly 46.1 µM), usual class: activators; TDP-43 expressing yeast growth rescue, BacTiter-Glo, 24 h; 410,000 compounds, 1.8% hits; further: nearly all actives have a fitted effect of over 50% in size
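Luminescence from BacTiter-Glo reports growth of TDP-43-expressing yeast after 24 hr at 30 deg C with compound. Cells were raffinose-pregrown to mid-log, then seeded in galactose medium at OD600=0.02.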
aSyn yeast inh: alpha-synuclein toxicity inhibition in yeast. Yeast expressing alpha-synuclein, growth rescue, BacTiter-Glo, 24 h. Potency, µM (series often up to 46.1 µM), hits mostly activators. 370,000 compounds, 0.14% hits; further: nearly all actives have a fitted effect of over 65% in size
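Galactose-induced alpha-syn yeast (OD600=0.02, raffinose-pregrown) + pinned cpd, 24 hr, 30 deg C; growth by BacTiter-Glo luminescence. Growth restoration scores as activation.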
CCT modulator: modulators of cytosolic chaperonin (CCT/TRiC) activity; 360,000 compounds, 0.3% hits; AID 651819; activity change, % (concentration not given with the values), hits read low; purified chaperonin ATPase assay, HTRF ADP detection, 30 min; in the data active means activity change below about -30%
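TRiC (40 or 20 nM final, by batch activity) in 30 mM Tris pH 7.4, 100 mM KCl, 5 mM MgCl2, 1 mM DTT was treated with compound at 76 uM single dose, then 10 uM ATP, 30 min at 37 °C. ADP was read by HTRF Transcreener.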
Each line names hits and unclear results; the compound was inactive in the other large screens. A selection: hits, their analogues and other compounds. The true share with any hit is near 2.5%. Unless noted, the call rests on the fitted dose curve; in most records, active means well fitted curve in the direction sought with a large enough effect; inconclusive means small, poorly fitted or top-dose-only effect, or another doubt; inactive means no such curve, though single readings can be large; an effect the other way counts as inactive or inconclusive.

O=S(=O)(Nc1cccc2ccccc12)c1cccc2ccccc12	none (no result: pAkt inh, Mito fusion yeast, Anesthetic bind, TDP-43 yeast inh, CCT modulator)
CC(=O)Oc1ccc(-c2csc(Nc3ccccn3)n2)cc1	TDP-43 yeast inh 13µM (no result: Mito fusion yeast, Anesthetic bind)
O[C@@H]1CO[C@H]2C1OC[C@@H]2O (some centres undefined)	none (no result: pAkt inh, Mito fusion yeast, TDP-43 yeast inh, aSyn yeast inh, CCT modulator)
O=C(CSc1ccc(Cl)cc1)N1CCN(c2c(Cl)cccc2[N+](=O)[O-])CC1	Anesthetic bind inconclusive, TDP-43 yeast inh inconclusive, aSyn yeast inh inconclusive
Cc1ccc(NC(=O)CSCc2c(C)noc2C)cc1C	Anesthetic bind inconclusive, CCT modulator -44
Cc1noc2ncnc(NCCc3ccccc3)c12	none (no result: pAkt inh, Mito fusion yeast, aSyn yeast inh, CCT modulator)
Cc1cc(Nc2ccccc2F)n2nc(Cc3ccc(Cl)cc3)nc2n1	none (no result: pAkt inh, Mito fusion yeast, aSyn yeast inh, CCT modulator)
Oc1ccc2ccccc2c1/C=C/c1ccc2c(Br)cc(Br)c(O)c2n1	TDP-43 yeast inh 15.8µM, aSyn yeast inh inconclusive (no result: Mito fusion yeast, Anesthetic bind)
CN=C1N[C@H](c2ccccc2)N(c2ccccc2)S1	none (no result: pAkt inh, Mito fusion yeast, Anesthetic bind, TDP-43 yeast inh, CCT modulator)
O=S(=O)(c1ccc(F)cc1)N1CCN(c2nc(-c3cccs3)nc3ccccc23)CC1	none (no result: pAkt inh, Mito fusion yeast, Anesthetic bind, TDP-43 yeast inh, CCT modulator)
O=C(Nc1cc(Sc2ccccn2)cc([N+](=O)[O-])c1)c1cccc(Cl)c1	Mito fusion yeast 16µM, Anesthetic bind inconclusive
CC(C)C1C(=O)N(Cc2cn(CCC3OCCO3)nn2)CCS(=O)(=O)N1Cc1ccc(-c2ccccc2Cl)cc1 (centres undefined)	TDP-43 yeast inh 35µM, aSyn yeast inh inconclusive (no result: Mito fusion yeast, Anesthetic bind)
COc1ccc(/C=C/C(=O)c2c(O)c(OC)c3occc3c2OC)cc1OC	none (no result: pAkt inh, Mito fusion yeast, Anesthetic bind, TDP-43 yeast inh, CCT modulator)
Cc1ccc(NC(=O)CSc2ncc3c(n2)-c2ccccc2N(C)S3(=O)=O)c(Cl)c1	none (no result: pAkt inh, Mito fusion yeast, aSyn yeast inh, CCT modulator)
O=C(O)c1ccc(-c2nc(-c3cccc(C(F)(F)F)c3)cs2)cc1	none
Cc1ccsc1/C=N/Nc1ccc(C(=O)O)cc1	TDP-43 yeast inh inconclusive
COc1ccc(-c2csc(NC(=O)CSCc3c(C)noc3C)n2)c(OC)c1	TDP-43 yeast inh 16µM (no result: Anesthetic bind)
CCn1c(=O)c2cc(C(=O)NC3CCC(C)CC3)sc2c2ccccc21 (centres undefined)	none (no result: pAkt inh, Mito fusion yeast, aSyn yeast inh, CCT modulator)
Cc1nnc(SCc2ccc(F)cc2)s1	Anesthetic bind inconclusive
Cc1ccccc1-c1nc2scc(CCNC(=O)c3ccco3)n2n1	TDP-43 yeast inh 18µM (no result: pAkt inh, Mito fusion yeast, aSyn yeast inh, CCT modulator)
COc1ccc(C)cc1S(=O)(=O)n1c([N+](=O)[O-])cnc1C	CCT modulator -79
COc1ccc2[nH]c(C)c(C(=O)CN(C)CC(OC)OC)c2c1	none (no result: pAkt inh, Mito fusion yeast, Anesthetic bind, TDP-43 yeast inh, CCT modulator)
CCCCCn1c(CCCNC(=O)c2cccc(C)c2)nc2ccccc21	TDP-43 yeast inh 35µM (no result: pAkt inh, Mito fusion yeast, aSyn yeast inh, CCT modulator)
CCCCn1c(-c2cccs2)nc2nc3ccccc3nc21	TDP-43 yeast inh 13µM
CCOC(=O)c1c(-c2ccc(F)cc2)csc1NC(=O)CCN1CCOCC1	Mito fusion yeast 11.2µM
COc1ccc(/C=C/c2nccc3c2[nH]c2ccccc23)cc1	none (no result: pAkt inh, Mito fusion yeast, Anesthetic bind, TDP-43 yeast inh, CCT modulator)
Cc1cc(C)c(NC(=O)CSCc2c(C)noc2C)c(C)c1	none (no result: Anesthetic bind)
CC1Cc2cc(S(=O)(=O)NCc3ccc(N(C)C)cc3)ccc2N1C(=O)C1CCC1 (centres undefined)	none (no result: pAkt inh, Mito fusion yeast, aSyn yeast inh, CCT modulator)
CC1(Cc2ccccc2OC(F)(F)F)C(=O)Nc2ccc(-c3ccsc3)cc21 (centres undefined)	TDP-43 yeast inh 20µM (no result: Mito fusion yeast, Anesthetic bind)
Cc1cc(C(=O)NCc2cccnc2)no1	CCT modulator -31
Oc1cccc2ccc(/C=C/c3ccccc3Br)nc12	aSyn yeast inh inconclusive
COc1ccc2c(c1)-c1ccccc1S(=O)(=O)N2C	TDP-43 yeast inh 11µM
Cc1nn(-c2ccc(C(F)(F)F)cn2)c(C)c1Oc1ccccc1O	Anesthetic bind inconclusive
S=C(NCc1ccco1)N/N=C/c1ccc(Cl)cc1	TDP-43 yeast inh 22µM
Cc1c(N/N=C(\C#N)C(=O)c2ccccc2)c(=O)n(-c2ccccc2)n1C	none
CCc1cccc(NC(=O)CCn2c(=O)c3cccn3c3cccnc32)c1	none (no result: pAkt inh, Mito fusion yeast, aSyn yeast inh, CCT modulator)
CCCNc1c(NS(=O)(=O)c2ccc(Br)cc2)c(=O)oc2ccccc12	Mito fusion yeast 8.91µM
Cc1ccc(C2=NOC(=O)/C2=C\c2ccccc2)cc1	TDP-43 yeast inh 25µM (no result: Mito fusion yeast, Anesthetic bind)
Clc1ccc(-c2noc3ncnc(NCCc4ccccc4)c23)cc1	TDP-43 yeast inh 18µM (no result: pAkt inh, Mito fusion yeast, CCT modulator)
COc1ccc(OC)c(NC(=O)Cn2c(CCC(=O)O)ccc2-c2cccs2)c1	pAkt inh -119%
O=C(CSc1ccc(Br)c2cccc(Cl)c12)Nc1ccc(S(=O)(=O)Nc2nccs2)cc1	CCT modulator -37
C[C@H]1C(c2ccc(F)cc2)=NN(c2ccccc2)[C@@H]1CO	TDP-43 yeast inh 18µM (no result: Mito fusion yeast)
CCOC(=O)c1cnc(-n2[nH]c(C)cc2=O)[nH]c1=O	none
